Bioassay records (PubChem BioAssay)
Shown are actives, neighbours in structure and some others; about 2.3% of the full set was active somewhere.
TMEM16A act – mouse TMEM16A channel activation, primary screen; Q8BHY3; HEK293 TMEM16A/YFP-H148Q/I152L, iodide quench fluorescence; hits give low values; B-score at 10 µM; 340,000 compounds, 0.3% hits;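 active = fluorescence-ratio B-score plate-corrected deviation score at least 3 library SD below zero, with starting fluorescence score within 5 deviations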;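 note: channel opened by trigger with iodide after compound preincubation; score built on the fluorescence ratio of max minus min over baseline; more negative score means more quench and so TMEM16A activation or potentiation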
Target sequence (Q8BHY3 whole entry, looked up): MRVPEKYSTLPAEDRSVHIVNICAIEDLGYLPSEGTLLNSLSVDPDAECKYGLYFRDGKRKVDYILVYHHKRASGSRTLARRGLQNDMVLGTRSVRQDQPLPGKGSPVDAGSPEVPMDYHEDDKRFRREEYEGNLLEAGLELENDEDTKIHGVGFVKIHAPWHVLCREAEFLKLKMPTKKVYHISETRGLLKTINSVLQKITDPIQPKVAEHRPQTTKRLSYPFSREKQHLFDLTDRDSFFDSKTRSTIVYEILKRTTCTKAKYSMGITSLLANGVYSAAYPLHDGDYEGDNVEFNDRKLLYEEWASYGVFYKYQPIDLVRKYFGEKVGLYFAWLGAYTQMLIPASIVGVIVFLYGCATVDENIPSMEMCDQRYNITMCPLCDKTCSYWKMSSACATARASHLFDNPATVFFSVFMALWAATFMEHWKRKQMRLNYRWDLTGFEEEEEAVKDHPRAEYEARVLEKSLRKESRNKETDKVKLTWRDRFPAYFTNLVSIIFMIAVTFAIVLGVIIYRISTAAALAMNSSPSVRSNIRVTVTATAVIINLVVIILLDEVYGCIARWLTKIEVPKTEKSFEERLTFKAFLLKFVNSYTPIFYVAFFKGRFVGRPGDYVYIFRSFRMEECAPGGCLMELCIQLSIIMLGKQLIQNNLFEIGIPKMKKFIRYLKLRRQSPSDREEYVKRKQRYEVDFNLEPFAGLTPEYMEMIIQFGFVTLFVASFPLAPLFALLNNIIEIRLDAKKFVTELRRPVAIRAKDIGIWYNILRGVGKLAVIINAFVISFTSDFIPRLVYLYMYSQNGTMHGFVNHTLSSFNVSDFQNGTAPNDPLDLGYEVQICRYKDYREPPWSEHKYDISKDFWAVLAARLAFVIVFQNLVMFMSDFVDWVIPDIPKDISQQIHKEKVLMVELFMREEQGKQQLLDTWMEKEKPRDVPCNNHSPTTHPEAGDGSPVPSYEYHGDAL
CHT allo act – allosterically activates the human high affinity choline transporter | CHT-expressing cells, membrane potential dye, choline EC20; hits give high values; LV-AA mutant CHT in HEK293 cells | Q9GZV3 | 310,000 compounds, 0.49% hits | B-score at 10 µM;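 active = initial fluorescence not abnormally high and integrated response B-score, plate-corrected, over 3 SD above library mean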
ANO1 block – blocks the mouse calcium-activated chloride channel TMEM16A. Q8BHY3. HEK293 TMEM16A/YFP iodide influx fluorescence, ionomycin. normalized B-score (activity score, 25-100; higher = stronger inhibition) at 10 µM. 310,000 compounds, 1.2% hits. AID 588511;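 active = ratio plate-corrected score three or more library SD toward inhibition, starting fluorescence score within five deviations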;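 note: score derived from kinetic fluorescence span divided by baseline fluorescence per well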
CHT block – inhibitors of human choline transporter CHT; 310,000 compounds, 0.86% hits; CHT-expressing cells, membrane potential dye, choline response; hits give low values; Q9GZV3; AID 488975; B-score at 10 µM;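 active = B-score over 3 SD under the library average, and starting fluorescence ratio not unusually high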;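 note: choline stimulus applied at its EC90 after an EC20 pre-addition; B-score computed on integrated fluorescence ratio after choline addition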
CHT inh conf – human CHT inhibition, confirmatory screen | shares compounds with CHT block | CHT-expressing cells, choline membrane potential dye; LV-to-AA substituted CHT, HEK293 cells | CHT activity remaining % of control (hits give low values), % at 10 µM | 2,400 compounds, 70% hits | AID 493221;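 active = choline transporter activity left, mean of duplicates at 10 µM, below buffer-only control mean minus 3 SD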;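 note: depolarization triggered by choline at its EC90 following an EC20 pre-addition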
HEK293 MPD ctr – activity in parental HEK293 cells lacking CHT; shares compounds with CHT block; membrane potential dye, choline response; active = decrease or increase beyond buffer ±3SD; membrane potential ratio readout (active if shifted either direction beyond buffer ±3SD; no single direction) at 10 µM; 2,400 compounds, 4% hits; AID 493222;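 note: parental cells lack the transporter so any hit is non-specific; ratio is peak minus trough fluorescence over baseline after EC90 choline challenge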
Large screens that a line does not name were inactive (follow-up assays come after a bar, where shown).

Cc1ccc(-n2cc(CN3CCN(Cc4nccn4C)CC3)c(-c3ccc(F)cc3)n2)cc1	CHT block -6.4 | CHT inh conf 28.7% | HEK293 MPD ctr inactive
O=C(O)c1ccc(N2C(=O)CSC2=S)cc1	CHT block -6.36 | CHT inh conf 68.6% | HEK293 MPD ctr inactive
CCn1cc(/C=C(\NC(=O)c2ccccc2F)C(=O)N2CCOCC2)c2ccccc21	CHT block -5.1 | CHT inh conf 46% | HEK293 MPD ctr inactive
CCN(CC(=O)Nc1ccc(NC(C)=O)cc1)C(=O)CN1C(=O)NC(C)(c2ccc3ccccc3c2)C1=O (centres undefined)	none (no result: CHT allo act, ANO1 block, CHT block)
NS(=O)(=O)c1cccc(NC(=O)c2ccccc2NS(=O)(=O)c2ccc(F)cc2)c1	none
Cc1noc(C)c1COC(=O)c1cc(=O)[nH]c2ccccc12	none
CCc1cc(C(=O)N2CCN(S(=O)(=O)c3ccc(Cl)cc3)CC2)sc1C	none (no result: CHT allo act, ANO1 block, CHT block)
Cc1occc1C(=O)NNS(=O)(=O)c1ccc([N+](=O)[O-])cc1	CHT block -5.11 | CHT inh conf 45.6% | HEK293 MPD ctr inactive
Cc1ccccc1NC(=O)CSc1nnc(CNC(=O)c2ccco2)n1C	none
Cc1cc(N2CCCC2=O)cc(C)c1S(=O)(=O)NCCOc1ccccc1	CHT block -5.86 | CHT inh conf 66.9% | HEK293 MPD ctr -8.45
NNC(=O)c1ccc(CN2CCCCC2)o1	CHT block -5.89 | CHT inh conf inactive | HEK293 MPD ctr inactive
Cc1ccccc1C(=O)O/N=C/c1c(N2CCOCC2)n(C)c2ccccc12	CHT block -15.8 | CHT inh conf 36.6% | HEK293 MPD ctr inactive
O=C(NC1CCCCC1)C(c1ccc2ncccc2c1)N(Cc1ccc(F)cc1)C(=O)c1ccc2c(c1)OCCO2 (centres undefined)	CHT block -7.53 | CHT inh conf 65.3% | HEK293 MPD ctr inactive
COc1cc(OC)c(C(=O)OCC(=O)NC23CC4CC(CC(C4)C2)C3)cc1OC	none (no result: CHT allo act, ANO1 block, CHT block)
NCCCn1c(C(=O)c2cc(Cl)c(N)c(Cl)c2)c2ccc(C(F)(F)F)cc2[n+]1[O-]	CHT block -8.2 | CHT inh conf 14% | HEK293 MPD ctr inactive
CC(OC(=O)c1cc2sccc2n1C)C(=O)NCc1cccs1 (centres undefined)	none
Cc1ccc(NC(=O)CN(C)C(=O)C(C)OC(=O)c2ccccc2NCCO)cc1 (centres undefined)	none
NC(=O)Cn1c(=O)n(CCCC(=O)NC2CCN(Cc3ccccc3)CC2)c(=O)c2ccccc21	CHT block -5.6 | CHT inh conf inactive | HEK293 MPD ctr inactive
Cc1c(Cc2ccccc2)c(=O)oc2cc(O)ccc12	CHT block -6.5 | CHT inh conf inactive | HEK293 MPD ctr inactive
Cc1ccc(C(=O)NC2CCCCC2)cc1S(=O)(=O)N1CCCC1	CHT block -5.98 | CHT inh conf 60.8% | HEK293 MPD ctr inactive
COc1ccc(C(CCN2CCCC2)c2c(OC)cc(OC)c3c(-c4ccccc4)cc(=O)oc23)cc1 (centres undefined)	CHT block -5.2 | CHT inh conf 51% | HEK293 MPD ctr inactive
CCCCCn1c(CN2CCCCC2C)nc2c1c(=O)n(C)c(=O)n2C (centres undefined)	CHT block -5 | CHT inh conf 45% | HEK293 MPD ctr inactive
O=C(NCCN1C(=O)C2C3C=CC(C3)C2C1=O)Nc1ccccc1O (centres undefined)	none
Cc1ccc2nc(N3CC(C)OC(C)C3)nc(-c3ccccc3)c2c1 (centres undefined)	none
Cc1ccc(Cn2c(=N)n(CC(O)COc3ccccc3)c3ccccc32)cc1 (centres undefined)	CHT block -8.2 | CHT inh conf 38% | HEK293 MPD ctr inactive
COc1ccccc1NC(=S)Nc1ccc2cn[nH]c2c1	none
Cc1sc(NC(=O)c2ccco2)nc1-c1ccccc1	CHT block -9.2 | CHT inh conf 53% | HEK293 MPD ctr inactive
N=c1n(Cc2ccccc2)c2ccccc2n1CC(O)COc1ccccc1 (centres undefined)	CHT block -9.8 | CHT inh conf 38% | HEK293 MPD ctr inactive
O=C(N1CCOCC1)N(CCN1CCOCC1)Cc1cccc2ccccc12	none
O=C(OCc1nc2ccsc2c(=O)[nH]1)c1ccc(Cl)s1	CHT block -11 | CHT inh conf 5.9% | HEK293 MPD ctr inactive
Cc1ccccc1C(=O)N1CCCN(C(=O)c2ccccc2C)CC1	CHT block -6.8 | CHT inh conf inactive | HEK293 MPD ctr inactive
Cc1ccc(NC(=S)Nc2ccc(F)cc2)cc1C	CHT block -8.8 | CHT inh conf 65% | HEK293 MPD ctr inactive
O=C(CC1CCCCC1)c1c(O)c2ccccc2oc1=O	CHT block -7.4 | CHT inh conf 44% | HEK293 MPD ctr 4.6
COc1ccc(C(CNC(=O)c2nn(-c3ccccc3)c(=O)c3ccccc23)N2CCOCC2)cc1 (centres undefined)	none (no result: CHT allo act, ANO1 block, CHT block)
Cc1cc(C)nc(NS(=O)(=O)c2ccc(NC(=O)C3COc4ccccc4O3)cc2)n1 (centres undefined)	CHT block -6.4 | CHT inh conf 41% | HEK293 MPD ctr inactive
O=C1NC(=Nc2ccccc2Cl)S/C1=C\c1cccc([N+](=O)[O-])c1O	ANO1 block 25, CHT block -5 | CHT inh conf 38% | HEK293 MPD ctr inactive
COc1cccc(OCc2cc(C(=O)NCCN3CCCCC3CO)no2)c1 (centres undefined)	none
c1cc(N2CCCCC2)nc(N2CCCCC2)n1	none (no result: CHT allo act, ANO1 block, CHT block)
COC(=O)c1ccsc1NC(=O)c1cccc(OC)c1	none
CCOC(=O)c1c(NC(=O)CSc2nc3cccnc3n2C)sc(C(C)=O)c1C	none
COc1cccc(OC)c1NC(=O)Cc1nn(C)c(=O)c2ccccc12	none
CSC1=C(C#N)C(c2ccncc2)C(C(=O)Nc2ccccc2)=C(C)N1 (centres undefined)	CHT block -5 | CHT inh conf 51% | HEK293 MPD ctr inactive
CCc1ccc(NC(=O)CSc2nnc(SCC(=O)Nc3ccc(CC)cc3)n2N)cc1	none
C=CCN(CC=C)S(=O)(=O)c1ccc2nc(NC(=O)C3CCCO3)sc2c1 (centres undefined)	CHT block -5 | CHT inh conf 58% | HEK293 MPD ctr inactive
CC1CCCCC1NC(=O)CN1CCN(Cc2ccccc2Cl)C1=O (centres undefined)	none
COc1cc(C)c(S(=O)(=O)Nc2ccccc2F)cc1C	none
Cc1ccc2nc(-c3ccccc3)cc(C(=O)NCCCn3ccnc3)c2c1	CHT block -11 | CHT inh conf 30% | HEK293 MPD ctr inactive
Cc1ccc(C(=O)CSc2nnc(-c3snnc3C)n2C2CC2)cc1	none
CCOC(=O)/C(=C/c1ccc(OC)cc1)NC(=O)c1ccco1	none
NC(=O)CC(NC(=O)Cc1ccc(Br)cc1)c1ccc(N2CCC(N3CCCCC3)CC2)c([N+](=O)[O-])c1 (centres undefined)	none
CC(=O)c1ccc(S(=O)(=O)N(C)C(C)CCc2ccco2)cc1 (centres undefined)	CHT block -5.65 | CHT inh conf 70.9% | HEK293 MPD ctr inactive
